Test [1] concerns XIP peptide (Xip251-270) binding. As to the kind of experiment: XIP fragment 251-270 binding compounds – biochemical, small-molecule microarray, fluorescence 635/667 nm, 0.1 µg/mL protein, primary screen (AID 1182). The note with it: fluorescent protein binding, 635 nm, higher = more signal, called active from +8 up or from −8 down.
The next test relates to XIP peptide (Xip251-270). As to the kind of experiment: compounds binding XIP fragment 251-270 – biochemical, small-molecule microarray, fluorescence 635/667 nm, 0.5 µg/mL protein, primary screen (AID 1183). The note with it: fluorescence 635 nm, higher = more signal.
Test [2] is described as follows: blood-stage malaria parasite viability loss – strain 3D7, DAPI fluorescence, 100 nL, primary screen (AID 1184).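 Note: parasites grown inside human red blood cells in medium with human serum.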 The note with it: P. falciparum 3D7 growth, 3 d, higher = more signal.
Test [3] concerns the target Homeobox protein Hox-A13 (Mus musculus) (UniProt Q62424). As to the kind of experiment: disruptors of Hoxa13 oligonucleotide interaction – biochemical, fluorescence polarization, labeled oligonucleotide, primary screen (AID 1185). The note with it: Hoxa13:DNA binding, 15 min, higher = more signal, called active from +8 up or from −8 down. For orientation: In fluorescence polarisation assays a small probe gives low polarisation when free and higher when bound to something large.

The nature of test [4]: blockers of DNA damage checkpoint Chk1 activation – imaging, HeLa, hydroxyurea, phospho-Chk1 antibody, percent positive cells, primary screen (AID 1186). The note with it: hydroxyurea-induced phospho-Chk1 immunofluorescence imaging, higher = more signal.
A short description of test [5]: blockers of DNA damage checkpoint Chk1 activation – imaging, HeLa, hydroxyurea, phospho-Chk1 nuclear intensity, primary screen (AID 1187). Conditions: hydroxyurea-induced phospho-Chk1 immunofluorescence imaging, higher = more signal.

The source made the active and inactive calls. Unless noted, the rule behind the calls is not given here.

Chain of Homeobox protein Hox-A13 (Mus musculus) (Q62424 whole entry, looked up): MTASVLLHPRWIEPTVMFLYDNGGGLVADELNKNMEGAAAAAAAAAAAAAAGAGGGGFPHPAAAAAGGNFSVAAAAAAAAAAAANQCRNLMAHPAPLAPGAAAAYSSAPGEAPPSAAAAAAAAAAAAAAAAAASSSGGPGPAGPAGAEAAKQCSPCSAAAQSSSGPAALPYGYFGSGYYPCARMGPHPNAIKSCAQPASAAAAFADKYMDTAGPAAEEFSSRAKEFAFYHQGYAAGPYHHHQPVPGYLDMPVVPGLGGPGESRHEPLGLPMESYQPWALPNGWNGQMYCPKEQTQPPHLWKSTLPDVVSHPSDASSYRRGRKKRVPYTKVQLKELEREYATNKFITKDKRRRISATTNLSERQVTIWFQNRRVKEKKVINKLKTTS

In the case of `COCCCNC(=O)[C@@H]1c2ccccc2C(=O)N(C2CCCCC2)[C@H]1c1ccc(CO)cc1`, the figures for the composite z-score (in test [1]; in the test with XIP peptide (Xip251-270)) were -0.209 (inactive) and 0.339, respectively. In addition, the z-score in test [2] is -1.76; in test [3], -0.837 (inactive); in test [4], 0.226 (inactive); in test [5], -0.182 (inactive).

As for `C=C(COC)C(=O)CC[C@@H](OC(C)=O)c1ccc(OCCO)cc1`, the composite z-score in test [1] is 1.61 (inactive); in the test on XIP peptide (Xip251-270), 0.779. In addition, the z-score was -0.964 in test [2], -4.63 (inactive) in test [3], 0.0887 (inactive) in test [4] and 0.241 (inactive) in test [5].

Turning to `O=C1N(CCS(=O)(=O)c2ccccc2)c2ccccc2[C@@H]2OC(c3ccc(OCCCO)cc3)=N[C@]12CCS(=O)(=O)c1ccccc1`, the composite z-score in test [1] is 3.92 (inactive); with XIP peptide (Xip251-270) it was 0.83. The z-score is -2.18 in test [2], 0.806 (inactive) in test [3], 0.38 (inactive) in test [4] and 0.682 (inactive) in test [5].

As to `CC1(C)OC[C@@]23C=C(Br)[C@@H](C[C@H]12)[C@@]1(CO1)C3=O`, the composite z-score in test [1] was -0.319 (inactive); in the test on XIP peptide (Xip251-270) it was 0.0841. The z-score in test [2] was 1.96; in test [3], 0.26 (inactive); in test [4] it was -0.54 (inactive); in test [5] it was -0.682 (inactive).

As to `CCOC(=O)C1=C[C@@H](C(C)(C)C)N(S(=O)(=O)c2ccc(C)cc2)[C@H]1c1ccccc1Cl`, the composite z-score in test [1] was 0.646 (inactive); with XIP peptide (Xip251-270), 0.705. Also, the z-score in test [2] is -1.65; in test [3], 0.649 (inactive); in test [4] it was 0.271 (inactive); in test [5], -0.0709 (inactive).

With `CC(=O)NCCCC[C@@H]1NC(=O)[C@@H]2C[C@H](C(=O)NCCCCCC[N+](C)(C)C)[C@H](c3ccc(O)cc3)N2C1=O`, the composite z-score is 0.0817 (inactive) in test [1] and 0.846 in the test on XIP peptide (Xip251-270). Also, the z-score was 1.12 in test [2], -2.45 (inactive) in test [3], 0.956 (inactive) in test [4] and 0.817 (inactive) in test [5].

For `CC(C)CNC(=O)[C@@H]1c2ccccc2C(=O)N(CC23CC4CC(CC(C4)C2)C3)[C@H]1c1ccc(CO)cc1`, the composite z-score in test [1] was 0.41 (inactive); in the test on XIP peptide (Xip251-270), 0.613. Moreover, the z-score in test [2] was -2.11; in test [3] it was -3.84 (inactive); in test [4], -0.282 (inactive); in test [5], -0.0264 (inactive).

Take `CCCCCCc1nc(-c2ccc(OC)nc2)cc2c1[Si](C(C)C)(C(C)C)OC2`: the composite z-score in test [1] is -0.0275 (inactive); with XIP peptide (Xip251-270) it was -0.019. Moreover, the z-score in test [2] is -1.99; in test [3], -3.55 (inactive); in test [4], -0.0362 (inactive); in test [5], 0.237 (inactive).

On to `C[C@]1(C(=O)NCC(F)(F)F)c2ccccc2C(=O)N(Cc2ccc(OC(F)(F)F)cc2)[C@H]1c1ccc(CO)cc1`, for which the composite z-score in test [1] is 0.102 (inactive); with XIP peptide (Xip251-270) it was 0.564. For the same molecule, the z-score was -0.231 in test [2], -3.96 (inactive) in test [3], 0.01 (inactive) in test [4] and -0.125 (inactive) in test [5].

Take `CCN(CC)c1ccc(N2CC=CC34O[C@@H]5C=CCOC(=O)[C@@H]5[C@H]3C(=O)N(CCCO)[C@@H]4C2=O)cc1` (some centres not stated): the composite z-score in test [1] was 0.309 (inactive); with XIP peptide (Xip251-270), 0.306. Further, the z-score in test [2] was -1.55; in test [3] it was -4.02 (inactive); in test [4], -0.232 (inactive); in test [5] it was -0.569 (inactive).

As to `COC(=O)[C@@]1(Cc2ccc(F)cc2)[C@H]2c3cc(C(=O)N4CCCC4)n(CCO)c3C[C@H]2CN1C(=O)c1ccccc1`, the composite z-score in test [1] was -0.33 (inactive); in the test with XIP peptide (Xip251-270) it was 0.676. The z-score in test [2] was -1.26; in test [3] it was -5.44 (inactive); in test [4], -0.961 (inactive); in test [5] it was -0.836 (inactive).

For the molecule `COCCOC(=O)N1C(=O)[C@@]2(c3cc(C#CC4=CCCCC4)ccc31)[C@H](C(=O)N1CCc3cc(OC)c(OC)cc3C1)[C@H]1C(=O)O[C@H](c3ccccc3)[C@H](c3ccccc3)N1[C@@H]2c1ccc(O)cc1`, the composite z-score in test [1] was 1.49 (inactive); in the test on XIP peptide (Xip251-270), 0.795. In addition, the z-score in test [2] was -1.8; in test [3] it was 0.129 (inactive); in test [4] it was -0.0825 (inactive); in test [5] it was 0.246 (inactive).

Consider `COc1cccc(OC)c1C(=O)O[C@H]1[C@@H]2OC(=O)[C@H](Cc3cccc(Br)c3)C/C=C/C[C@@H](Cc3cccc(Br)c3)C(=O)O[C@H]2[C@@H](OC)O[C@@H]1CO`, for which the figures for the composite z-score (in test [1]; with XIP peptide (Xip251-270)) were 1.02 (inactive) and -0.213, respectively. In addition, the z-score in test [2] was -0.545; in test [3], -4.16 (inactive); in test [4], 0.0558 (inactive); in test [5] it was 0.0783 (inactive).

For the molecule `COCCOC(=O)N1C(=O)[C@@]2(c3cc(C#CC4(O)CCCCCC4)ccc31)[C@H](C(=O)NC[C@H](O)c1ccccc1)[C@H]1C(=O)O[C@H](c3ccccc3)[C@H](c3ccccc3)N1[C@@H]2c1ccc(O)cc1`, the composite z-score in test [1] is 0.273 (inactive); in the test with XIP peptide (Xip251-270), 0.78. Besides, the z-score is -0.44 in test [2], -1.8 (inactive) in test [3], 0.302 (inactive) in test [4] and 0.487 (inactive) in test [5].

Regarding `COC(=O)[C@@]1(CCS(=O)(=O)c2ccccc2)N=C(c2ccc(OCCCO)cc2)O[C@H]1c1ccccc1N=[N+]=[N-]`, the composite z-score in test [1] was 1.61 (inactive); in the test on XIP peptide (Xip251-270) it was 0.79. Besides, the z-score in test [2] was -1.98; in test [3] it was -3.19 (inactive); in test [4], -0.305 (inactive); in test [5] it was -0.0592 (inactive).

Regarding `CC(C)CNC(=O)[C@@H]1c2ccccc2C(=O)N(C2Cc3ccccc3C2)[C@H]1c1ccc(CO)cc1`, the figures for the composite z-score (in test [1]; with XIP peptide (Xip251-270)) were 0.45 (inactive) and 0.509, respectively. Also, the z-score in test [2] was 0.134; in test [3] it was -2.36 (inactive); in test [4] it was -0.281 (inactive); in test [5] it was -0.121 (inactive).

Take `CN(C)C(=O)[C@]1(Cc2ccccc2CN=[N+]=[N-])N=C(c2ccc(OCCCO)cc2)O[C@@H]1c1ccccc1N=[N+]=[N-]`: the figures for the composite z-score (in test [1]; in the test with XIP peptide (Xip251-270)) were 0.854 (inactive) and 0.624, respectively. In addition, the z-score was -1.89 in test [2], -1.57 (inactive) in test [3], -0.72 (inactive) in test [4] and -0.903 (inactive) in test [5].

The values above are taken from PubChem BioAssay.
